HT1080 IDH1KD tx: toxicity to HT-1080 IDH1 knockdown cells (counter line). HT-1080 IDH1 knockdown viability, ATP luminescence, 48 h. Potency, µM (series often up to 46.1 µM), inactives show at the top dose activity, negative = toxicity, actives largely listed as cytotoxic. 360,000 tested, 2% active. AID 686971;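 further: potency means the concentration at half of the fitted maximal effect; 0% = DMSO wells and -100% = cell-free medium wells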
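Using the IDH1-knockdown HT-1080 line run in the same batch and compound series as the NT line, viability after 48 h at 37 °C was determined by CellTiter-Glo luminescence and expressed as % activity.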
HT1080NT lethal: kills 2HG-producing HT-1080-NT fibrosarcoma cells. HT-1080-NT fibrosarcoma viability, CellTiter-Glo ATP luminescence, 48 h. Potency, µM (series often up to 46.1 µM), without a hit: at the top dose activity, negative = less viability, actives largely listed as cytotoxic. 360,000 tested, 1.6% active;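 further: NT is the 2HG producing partner of a matched IDH1 knockdown line; potency means the concentration at half of the fitted maximal effect; 0% = DMSO-treated cells and -100% = media-only wells without cells; nearly all actives have a fitted effect of over 55% in size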
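Fibrosarcoma NT cells, 750 per well in 5% FBS RPMI, were exposed to compound for 48 hours. Viability: CellTiter-Glo luminescence.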
TDP1 cell CPT: growth inhibition of DT40 Tdp1-/-;hTDP1 cells with camptothecin (screen for TDP1 inhibitors); chicken DT40 Tdp1-/-;hTDP1 cells + 20 nM CPT, ATP luminescence, 48 h; Potency, µM (highest dose often 46.2 µM), for inactives: top-dose activity change, negative = growth inhibition, usual class: inhibitors; 420,000 tested, 12% active; further: potency means the concentration at half of the fitted maximal effect; nearly all actives have a fitted effect of over 55% in size
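Chicken DT40 Tdp1-/- cells complemented with human TDP1, 400 cells/well, exposed to compounds plus 20 nM camptothecin for at least 48 h at 37 C; viability read as ATP content by CellTiter-Glo luminescence.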
IL-1B inflam inh: inhibitors of inflammasome signaling (IL-1 beta secretion). 360,000 tested, 4.7% active. activity change, % at 57.5 µM. AID 743279. THP-1 LPS/ATP IL-1B secretion, AlphaLISA, 16 h; stronger effect = lower value; in the data active means activity change below about -50%; inconclusive means mostly about -30% to -49%
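THP-1 cells pretreated 1 hr with compounds (up to 57.5 uM final), then stimulated with LPS (250 ng/mL final) plus ATP (1.25 mM final); secreted IL-1B measured by AlphaLISA after 16 hr, decreased signal indicating inhibition.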
uPA generation: cell surface uPA generation inhibition. cell surface uPA generation assay, qHTS. 330,000 tested, 0.31% active. Potency, µM (top dose mostly 38.3 µM), without a hit: at the highest dose activity change, negative = inhibition, actives largely listed as inhibitors; active means well fitted inhibition curve with a large enough effect; inconclusive means small, poorly fitted or top-dose-only effect; inactive means no such curve, though single readings can be large or run the other way; tested in mouse RAW 264.7 cells; further: potency means the concentration at half of the fitted maximal effect; nearly all actives have a fitted effect of over 55% in size
DT40 TDP1 no CPT: qHTS for Inhibitors of human tyrosyl-DNA phosphodiesterase 1 (TDP1): qHTS in cells in absence of CPT; DT40 Tdp1-/- hTDP1 cells, no CPT, ATP luminescence, 48 h; Potency, µM (highest dose often 46.2 µM), without a hit: at the top dose activity change, negative = growth inhibition, most hits filed as inhibitors; 420,000 tested, 15% active; further: potency means the concentration at half of the fitted maximal effect; nearly all actives have a fitted effect of over 55% in size
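Seeded 400 DT40-hTDP1 cells/well (vehicle DMSO, no 20 nM CPT); pinned compounds; ≥48 hr at 37 °C; CellTiter-Glo luminescence as viability measure.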
Numbers without * were called inactive; ? = inconclusive; · = not tested or not shown; [ ] = remark or other dose. This is a sample that favours compounds with a hit; in the whole collection about 19% have one here. Unless noted, the call rests on the fitted dose curve; in most records, active means well fitted curve in the direction sought with a large enough effect; inconclusive means small, poorly fitted or top-dose-only effect, or another doubt; inactive means no such curve, though single readings can be large; an effect the other way counts as inactive or inconclusive. Unless noted, on the % scale 0 is the no-effect control and ±100 the full control effect.

SMILES | HT1080 IDH1KD tx | HT1080NT lethal | TDP1 cell CPT | IL-1B inflam inh | uPA generation | DT40 TDP1 no CPT
Cc1cccc(NC(=O)N2CCN(Cc3ccc4c(c3)OCO4)CC2)c1C | 2% | -1% | -4% | 4 | 19% | -12%
Cc1ccccc1Nc1c(-c2ccncc2)nc2ccc(Br)cn12 | -13% | 7% | 23µM* | 0 | -2% | 18µM*
Cc1nc(-n2[nH]c3c(c2=O)CCCC3)[nH]c(=O)c1Cc1ccccc1 | ? | ? | 2.9µM* | -106* | -9% | 3.3µM*
Cc1cc(C(=O)Nc2ccc(F)c(Cl)c2)on1 | -5% | 7% | 0% | -5 | 0% | -29%
COc1ccc(NC(=O)CS(=O)(=O)c2ccc(F)cc2)cc1 | -1% | 8% | 16% | 19 | 6% | 16%
Cc1ccc(C(=O)N2CCN(c3ccc(NC(=S)NC(=O)Cc4ccccc4)cc3)CC2)cc1 | 1% | 0% | 35µM* | -15 | · | ?
COc1cc(/C=C/C(=O)Nc2ccc(C(C)=O)cc2)cc(OC)c1OC | -1% | -4% | ? | 14 | 3% | 21µM*
COc1ccc(N2CCN(S(=O)(=O)CCNC(=O)c3ccc(OC(C)C)cc3)CC2)cc1 | · | · | -2% | · | · | -18%
Cc1ccc(C(=O)N/N=C\c2ccccc2[N+](=O)[O-])cn1 | 12% | 4% | -1% | 3 | ? | 14%
C[C@@H]1CN([C@H](C)CO)C(=O)c2cc(NS(=O)(=O)c3ccc(F)cc3)ccc2O[C@@H]1CN(C)Cc1ccc(Cl)c(Cl)c1 | ? | 23µM* | ? | -72* | ? | ?
CC(C)CC(COCc1ccc(Cl)cc1)N1CCN(C(=O)c2cccc(C(F)(F)F)c2)CCC1=O (stereo not drawn) | -6% | 0% | 16µM* | -24 | 8% | 21µM*
CC1CCc2c(sc3ncn(CC(=O)N=Nc4c(O)[nH]c5ccccc45)c(=O)c23)C1 (stereo not drawn) | 0% | -10% | ? | 10 | -4% | -28%
Cc1ccc2ncnc(Oc3ncccc3[N+](=O)[O-])c2c1 | -6% | -5% | 5.8µM* | 0 | -18% | 6.5µM*
O=C(NCCc1csc(-c2ccc(Cl)cc2)n1)c1ccco1 | ? | ? | ? | -23 | -7% | 15µM*
Cc1ccc(C(=O)CC(=O)c2ccccc2)cc1 | 6% | 0% | ? | -2 | -8% | ?
CN(C)Cc1nc2ccccc2c(=O)n1Cc1nc(C(C)(C)C)cs1 | -6% | 1% | ? | -1 | 12% | ?
Cc1nc(-c2coc3c(O)c(O)ccc3c2=O)cs1 | · | · | -18%[9.04 µM] | · | · | 4%[9.04 µM]
COc1cc2c(cc1NC(=O)CSc1nccn1C)oc1ccccc12 | -10% | 1% | ? | -20 | -4% | 18µM*
O=C(O)COCC(=O)N1CCN(c2cc(C(F)(F)F)nc3ccccc23)CC1 | 13% | 16% | 5% | -8 | 6% | 16%
Cc1ccc(-c2csc(NS(=O)(=O)c3cccc(F)c3)n2)o1 | -1% | 2% | -13% | -15 | -4% | -19%
COC(=O)c1ccc2nc(-c3ccc(C#N)cc3)c(Cc3cccc(F)c3)n2c1 | -15% | -9% | 15µM* | 3 | · | 18µM*
COc1ccc(CCNC(=O)c2ccccc2NS(=O)(=O)c2c(F)cccc2F)cc1 | -11% | -7% | 0% | 9 | 10% | -14%

Compound activity: PubChem, National Center for Advancing Translational Sciences (NCATS)
